Assay outcomes as filed in PubChem.
This is one part of a sample in which hits are shown more often than they occur.
NS1 inh: qHTS Assay for Inhibitors of Influenza NS1 Protein Function | Potency, µM (series often up to 46.1 µM), without a hit: at the top dose activity, positive = more growth | hit rate 0.4% among 270,000 | AID 2326, 2010; calls by dose curve; further: actives are rising curves; nearly all actives have a fitted effect of over 50% in size
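In this qHTS, NS1 from influenza A is expressed in budding yeast, where it slows growth. Cells are switched from glucose to 2% galactose medium (pH 6.0, -URA), treated with compound, and growth recovery is read at OD600.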
Cruzain inh Det: qHTS Assay for Promiscuous and Specific Inhibitors of Cruzain (with detergent). hit rate 0.43% among 200,000. Potency, µM, inactives show max response, negative = inhibition, most hits filed as inhibitors. Cruzipain (Trypanosoma cruzi), P25779. purified cruzain, Z-FR-AMC fluorescence, 0.01% Triton;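 further: plate controls were neutral wells for no effect and buffer without enzyme for full effect; nearly all actives have a fitted effect of over 40% in size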
Target sequence (P25779 123-467 limits assumed): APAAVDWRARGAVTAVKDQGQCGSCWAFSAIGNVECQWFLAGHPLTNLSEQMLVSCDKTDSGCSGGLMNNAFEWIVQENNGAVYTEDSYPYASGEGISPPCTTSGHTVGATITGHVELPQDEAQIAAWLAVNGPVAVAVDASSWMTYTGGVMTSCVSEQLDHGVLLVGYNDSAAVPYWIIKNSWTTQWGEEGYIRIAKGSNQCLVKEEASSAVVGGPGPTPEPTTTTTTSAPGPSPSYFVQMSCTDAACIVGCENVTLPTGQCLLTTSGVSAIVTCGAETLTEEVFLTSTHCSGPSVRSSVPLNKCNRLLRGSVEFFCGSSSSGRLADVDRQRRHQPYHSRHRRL
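In this qHTS format, compounds are incubated with 1.5 nM cruzain for 15 min at room temperature before 2 uM Z-FR-AMC is added. Release of AMC is followed at 360/450 nm, and progress is taken as the 60 s fluorescence difference.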
Cruzain inh noDet: qHTS Assay for Promiscuous and Specific Inhibitors of Cruzain (without detergent) | purified cruzain, Z-FR-AMC fluorescence, no detergent | Potency, µM, without a hit: max response, negative = inhibition, usual class: inhibitors | Cruzipain (Trypanosoma cruzi), P25779 | hit rate 2.3% among 200,000;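 further: plate controls were enzyme without inhibitor for no effect and buffer without enzyme for full effect; nearly all actives have a fitted effect of over 40% in size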
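Purified cruzain at 1.5 nM, pre-incubated 15 min with compound at room temperature in 100 mM sodium acetate pH 5.5, 5 mM DTT, 0.00005% Triton X-100. Reaction started with 2 uM Z-FR-AMC; AMC fluorescence increase over 60 s gives rate.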
The depositor's hits bear a star; ? = inconclusive; . = no result given. Unless noted, the call rests on the fitted dose curve; in most records, active means well fitted curve in the direction sought with a large enough effect; inconclusive means small, poorly fitted or top-dose-only effect, or another doubt; inactive means no such curve, though single readings can be large; an effect the other way counts as inactive or inconclusive. Potency means the concentration at half of the fitted maximal effect.

SMILES	NS1 inh	Cruzain inh Det	Cruzain inh noDet
Cc1cccc(NS(=O)(=O)c2c(C)nc3sccn3c2=O)c1C	.	-5%	6%
COc1ccc(/C=N/NC(=O)c2cccnc2)cc1CSc1nc2ccccc2s1	4%	-6%	?
c1csc(-c2nc(N3CCOCC3)c3ccccc3n2)c1	-36%	.	.
CCCOc1ccc(-c2nn(-c3ccccc3)cc2/C=C2\SC(=S)N(C3CCS(=O)(=O)C3)C2=O)cc1 (stereo not given)	5%	2%	4µM*
CCOc1ccccc1N1Cc2cc(C)c(C)cc2C1	13%	3%	25µM*
COc1ccc(S(=O)(=O)c2cn(CC(=O)Nc3cc(C)ccc3C)c3ccccc3c2=O)cc1	.	0%	-5%
O=C1NC(=O)/C(=C/c2ccccc2OCc2ccccc2)S1	-8%	.	.
Cc1ccc2nc(SC(C)C(=O)NC3CCCc4ccccc43)[nH]c2c1 (stereo not given)	4%	10µM*	-9%
Cc1sc(NC(=O)Cc2ccc3c(c2)OCO3)nc1-c1ccc2c(c1)CCN2C(=O)c1ccc(F)cc1	17%	-4%	6.3µM*
Cc1ccc(O)c(/C=N/NC(=O)C2=NNC(c3ccccc3)(c3ccccc3)C2)c1	18%	-15%	13µM*
COc1ccc(N2CCN(C(=O)c3c(C)oc4ncnc(N5CCCCC5)c34)CC2)cc1	.	5%	-6%
O=[N+]([O-])c1ccc(C(=S)N2CCN(c3ccc(F)cc3)CC2)cc1	1%	.	.
Cc1cccc(-c2cc(-c3ccccc3)nc(SCC(=O)Nc3ccccc3)c2C#N)c1	.	1%	12%
Cc1ccc(N2CC(C(=O)OCC(=O)c3ccc(F)cc3)CC2=O)cc1 (stereo not given)	-9%	.	.
COc1ccccc1NS(=O)(=O)c1cc(NC(=O)Nc2ccccc2)ccc1N1CCCCC1	?	2%	3.2µM*
COc1ccc(NC(=O)CN2C(=O)C3(SCC(=O)N3c3ccccc3)c3ccccc32)cc1Cl (stereo not given)	.	-5%	20µM*
CN(c1ccccc1)S(=O)(=O)c1ccc(Cl)c(C(=O)Nc2nn[nH]n2)c1	2%	.	.
CCOC(=O)c1sc(-c2ccccc2)cc1NC(=O)Nc1ccc([N+](=O)[O-])cc1	-10%	-3%	10µM*
O=C1NC(=O)N(c2ccccc2)C(=O)/C1=C\C=C\c1ccccc1	13%	.	.
CCn1nnc2cc(C(=O)Nc3cc(C)ccc3C)ccc21	.	2%	-6%
CCc1ccccc1Nc1nn2c(=O)c3ccc(C(=O)NCCC4=CCCCC4)cc3nc2s1	.	-4%	25µM*
O=c1c(-c2ccc(F)cc2)nc2cncnc2n1C1CC1	.	1%	3%
Cc1ccc(NC(=O)C2CCN(S(=O)(=O)c3c(C)noc3/C=C/c3cccs3)CC2)cc1F	.	-2%	?
CCc1ccc(OCC(=O)N(Cc2ccco2)Cc2ccco2)cc1	.	-6%	-7%
CCSc1nc2c(c(=O)[nH]1)C(c1cccnc1)C(C(=O)OC)=C(C)N2 (stereo not given)	4%	-2%	-6%
SMILES	NS1 inh	Cruzain inh Det	Cruzain inh noDet
Cc1ccc2c(Sc3ccccc3)c(C(=O)NCc3ccccc3F)[nH]c2c1	.	-7%	11%
Cc1ccc(CNC(=O)c2sc3nc4n(c(=O)c3c2C)CCCC4)cc1	.	-6%	-5%
COc1ccccc1NC(=O)c1sc2ncn(Cc3ccc(C)cc3)c(=O)c2c1C	13%	7%	-9%
C#CCSC1=C(C#N)C(c2cccs2)C(C(=O)OCC)=C(C)N1 (stereo not given)	4%	-7%	20µM*
CNC(=O)COc1ccc(NC(=O)CCn2nc(-c3ccc(C)cc3)c3ccccc3c2=O)cc1	.	-3%	24%
Cc1ccc(CNC(=O)Cc2nc3nc(C)cc(C)n3n2)cc1	4%	1%	-5%
COc1ccc(CNC(=O)c2cc3ccccn3n2)cc1OC	.	0%	-11%
CCOC(=O)C1=C(C)N=c2s/c(=C/c3ccco3)c(=O)n2C1c1cccc(OC)c1 (stereo not given)	?	-29%	25µM*
CCc1ccc(/C=C2\SC(=S)N(CCCC(=O)Nc3ccccn3)C2=O)cc1	?	0%	-25%
COC(C)(C)CCCC(C)C/C=C/C(C)=C/C(=O)O (stereo not given)	.	-4%	3%
O=C(/C=C/NNC(=O)c1cccc(Br)c1)c1cccc(Br)c1	-61%	-6%	7.9µM*
CCCn1c(-c2ccc(F)cc2)nc2c(NCCN3CCCCC3)nc(C)nc21	.	2%	-6%
CC1=C2[C@@H]([C@H](C)CC[C@H]2/C=C(\C)C(=O)O)[C@H](O)C1	.	-1%	-2%
Cc1[nH]c2ccc(C(=O)NCCc3ccccc3Cl)cc2c1C	.	-21%	-26%
COc1ccc(Cl)cc1NC(=O)c1c(NCc2cccnc2)sc2c1CCC(C)C2 (stereo not given)	.	-4%	11%
O=C(NCc1ccc2c(c1)OCO2)C1CCN(c2ccc(S(=O)(=O)N3CCCC3)cc2)CC1	12%	-1%	25µM*
COc1ccc(/C=C/C(=O)Nc2cc(C)nn2-c2nc3ccccc3n2Cc2cccc([N+](=O)[O-])c2)cc1	6%	0%	7.9µM*
CCOc1ccccc1NC(=O)Cn1c(=O)n(C(C)C)c(=O)c2oc3ccccc3c21	.	0%	19%
CC(C)c1ccc(NC(=O)c2ccc(NC(=O)CCS(=O)(=O)c3cccs3)cc2)cc1	.	-4%	32µM*
Cc1nc(NC(=O)/C=C/c2ccccc2)sc1C(=O)Nc1ccccc1Cl	14%	-3%	10µM*
CCOCCO	.	5%	4%
CCS(=O)(=O)c1ncc(Cl)c(C(=O)N2CCN(c3cccc(Cl)c3)CC2)n1	.	-7%	11%
CCOc1ccc2[nH]c3c(c2c1)CNCC3	8%	.	.
COC(=O)N/N=C/c1cccc(OC(=O)c2ccc3c(c2)OCO3)c1	-12%	.	.
O=C(OC1Cc2c(O)cc(O)cc2OC1c1cc(O)c(O)c(O)c1)c1cc(O)c(O)c(O)c1 (stereo not given)	.	-7%	-16%
Cc1ccc(C2=NC(c3ccc(F)cc3)=Nc3ccc(C)cc3N2)cc1	.	-1%	25µM*
COC(=O)c1cc2c(=O)n3ccccc3nc2n(Cc2cccnc2)c1=N	6%	.	.
C/C(Cl)=C/CCl	.	7%	-1%
COc1ccc(NC(=O)N2CCCC3(CCN(C(=O)c4csnn4)CC3)C2)cc1	.	1%	-11%
O=C(N/N=C\c1ccc(OC(=O)c2cccs2)cc1)c1ccc(Cl)cc1	-17%	-21%	10µM*
